7 compounds from PubChem BioAssay (NCI) can be followed below.

The structures appear in SMILES notation. About 83,000 compounds went through this panel and 20% of them were active in at least one assay; those are over-represented in the sample as a whole.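 The endpoint reported here, percent growth, reads 100 for growth as untreated, 0 for no net growth and -100 for all cells dead.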 Values without a mark were called inactive. The source made the active and inactive calls. The calls were made as follows: active = growth percent below 10; inactive = the rest.

Among the test systems are HCT-15 colon; HT29 colon; SNB-75 CNS; SNB-19 CNS; U251 CNS; PC-3 prostate; SK-MEL-5 melanoma; UACC-62 melanoma; LOX IMVI melanoma; SK-MEL-2 melanoma; EKVX NSCLC; SN12C renal; TK-10 renal; ACHN renal; CAKI-1 renal; A498 renal; MOLT-4 leukemia; UO-31 renal; CCRF-CEM leukemia; SK-MEL-28 melanoma.
Holding throughout (assay): NCI-60 one-dose screen, 48 h (100 = growth as untreated, 0 = no growth, -100 = all killed)
Conditions in all cases: 10 µM unless noted

Take `CC(Sc1ccccc1)C(=O)O` (configuration not stated): the growth in the assay on HCT-15 colon was 100%; in the assay with HT29 colon, 99.3%; in the assay on SNB-75 CNS, 91.6%; in the assay with SNB-19 CNS, 94.5%; in the assay on U251 CNS it was 91.1%; in the assay on PC-3 prostate it was 103%. Besides, the growth in the assay on SK-MEL-5 melanoma is 106%; in the assay with UACC-62 melanoma it was 94.5%; with LOX IMVI melanoma, 95.6%; with SK-MEL-2 melanoma, 116%; in the assay with EKVX NSCLC, 94.2%; in the assay with SN12C renal, 103%. Moreover, the growth was 102% in the assay with TK-10 renal; 104% in the assay on ACHN renal; 76.5% in the assay on CAKI-1 renal; 88.7% with A498 renal; 141% with MOLT-4 leukemia.
In the case of `O=C1CCCCN1CCCCC#Cc1cccc(C#Cc2cccnc2)c1`, the growth in the assay on HCT-15 colon was 44.7%; with HT29 colon, 86.5%; in the assay with SNB-75 CNS, 79.5%; in the assay on SNB-19 CNS, 78.3%; with U251 CNS, 72.4%; in the assay with PC-3 prostate it was 61.5%. Moreover, the growth in the assay with SK-MEL-5 melanoma is 62.6%; in the assay with UACC-62 melanoma, 36.3%; in the assay with LOX IMVI melanoma, 95.8%; in the assay with SK-MEL-2 melanoma, 96.4%; in the assay with EKVX NSCLC, 93.9%; with SN12C renal, 90.3%. Further, the growth was 59.1% with UO-31 renal; 229% with TK-10 renal; 101% with ACHN renal; 84.4% in the assay on CAKI-1 renal; 84.3% in the assay on A498 renal; -23% (active) in the assay with CCRF-CEM leukemia. In the assay on MOLT-4 leukemia, the growth was -49.9% (active).
For `O=C(CN1C(=O)S/C(=C\C(Cl)=C\c2ccccc2)C1=O)NC1C=CS(=O)(=O)C1` (configuration not stated), the growth with HCT-15 colon was -18.1% (active); with HT29 colon, -6.75% (active); in the assay with SNB-75 CNS, 19%; with SNB-19 CNS, 40.4%; with U251 CNS, 16.9%; in the assay with PC-3 prostate, 19.7%. The growth in the assay on SK-MEL-5 melanoma was 17.1%; in the assay with UACC-62 melanoma it was -19.2% (active); in the assay with LOX IMVI melanoma it was -73.5% (active); in the assay on SK-MEL-2 melanoma, 9.43% (active); with EKVX NSCLC it was 17.7%; in the assay with SN12C renal it was -13.2% (active). For the same compound, the growth in the assay on UO-31 renal is -78% (active); in the assay on TK-10 renal it was -14.7% (active); with CAKI-1 renal, 16.9%; with A498 renal it was 97.2%; with CCRF-CEM leukemia it was 7.5% (active); in the assay with MOLT-4 leukemia it was 4.12% (active).
Consider `COC1=CC(=O)C(OC)=C(O)C1=O`, for which the growth was 97.7% in the assay with HCT-15 colon; 106% in the assay on HT29 colon; 77% in the assay on SNB-75 CNS; 101% in the assay on SNB-19 CNS; 101% in the assay on U251 CNS; 97.2% in the assay with PC-3 prostate. In addition, the growth was 97.8% in the assay on SK-MEL-5 melanoma; 96.1% in the assay on UACC-62 melanoma; 99.6% in the assay with LOX IMVI melanoma; 105% in the assay on SK-MEL-2 melanoma; 98.1% in the assay with EKVX NSCLC; 98.2% with SN12C renal. The growth is 93.1% in the assay with UO-31 renal; 105% in the assay on TK-10 renal; 98.2% in the assay on ACHN renal; 93.9% in the assay on CAKI-1 renal; 106% in the assay on A498 renal; 108% with CCRF-CEM leukemia. The growth in the assay with MOLT-4 leukemia is 107%.
Consider `CN1CCN(CCNC(=O)c2cccc(CN3c4cccc5c4C(=Cc4cccnc43)N(C)C5=O)c2)CC1`, for which the growth with HCT-15 colon was 10.7%; in the assay with HT29 colon, 17.7%; in the assay with SNB-75 CNS, -11.2% (active); with SNB-19 CNS, 42.9%; in the assay on U251 CNS, 48.2%; with PC-3 prostate it was 39.6%. Also, the growth with SK-MEL-5 melanoma is 12.9%; in the assay with UACC-62 melanoma, 17.3%; in the assay with LOX IMVI melanoma it was 8.25% (active); in the assay on SK-MEL-2 melanoma, 62%; in the assay with EKVX NSCLC it was 40.8%; in the assay with SN12C renal, 42.8%. In addition, the growth in the assay on UO-31 renal is 14.3%; in the assay on TK-10 renal, 25.4%; in the assay on ACHN renal, 23.5%; in the assay with A498 renal it was 30.9%; in the assay with CCRF-CEM leukemia, 47%; in the assay on MOLT-4 leukemia, 47.4%.
`O=c1ccc2nc(-c3ccccn3)nn(-c3ccccc3)c-2c1`: the growth in the assay with HCT-15 colon is -48% (active); with HT29 colon, -44.2% (active); with SNB-75 CNS, 98.4%; in the assay with SNB-19 CNS it was 98.9%; in the assay with U251 CNS, 98.3%; in the assay with PC-3 prostate it was 89%. Also, the growth in the assay on SK-MEL-5 melanoma was 36%; with UACC-62 melanoma, 72.7%; with LOX IMVI melanoma, 11.7%; in the assay with SK-MEL-2 melanoma, 106%; in the assay with EKVX NSCLC it was 115%; in the assay with SN12C renal, 84.6%. Further, the growth was 40.1% in the assay with UO-31 renal; -70.9% (active) in the assay with TK-10 renal; 72.5% with CAKI-1 renal; 91.9% with A498 renal; 8.49% (active) in the assay with CCRF-CEM leukemia; 5.56% (active) in the assay with MOLT-4 leukemia.
As to `Clc1ccc(CNc2ccc3nc(CCC4CCCCC4)[nH]c3c2)cc1`, the growth in the assay on HCT-15 colon is 9.61% (active); with HT29 colon, 4.9% (active); in the assay on SNB-75 CNS it was 77.2%; in the assay with SNB-19 CNS, 71.1%; in the assay with U251 CNS it was 43.8%; in the assay with PC-3 prostate it was 46.7%. The growth is 0.653% (active) in the assay with SK-MEL-5 melanoma; 67.4% in the assay on UACC-62 melanoma; 42% with SK-MEL-28 melanoma; 85.6% in the assay on SK-MEL-2 melanoma; 75.6% with EKVX NSCLC; 59.1% in the assay with SN12C renal. Also, the growth with UO-31 renal is 29.9%; with TK-10 renal, 83.6%; in the assay with ACHN renal it was 76.6%; in the assay with A498 renal it was 45.8%; in the assay on CCRF-CEM leukemia, 41.4%; in the assay with MOLT-4 leukemia, 39.1%.
